PubChem BioAssay AID2546 (National Center for Advancing Translational Sciences (NCATS), 2010)
Hit rate of the full screen: of about 310,000 compounds, about 11,000 (3.5%) were called active. About 8% were inconclusive and are not listed. This excerpt belongs to a sample that is enriched for actives. Values without a mark were called inactive. The call rests on the fitted dose curve; in most records, active means well fitted inhibition curve with a large enough effect; inconclusive means small, poorly fitted or top-dose-only effect, or effect the other way; inactive means flat fitted curve, though single readings scatter.

Assay: VP16 counterscreen qHTS for inhibitors of ROR gamma transcriptional activity;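 further: Gal4-VP16 expression switched on by copper sulfate through the metallothionein promoter; nearly all actives have a fitted effect of over 50% in size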
Settings: Drosophila S2 Gal4-VP16 UAS-luciferase, luminescence, 20 h; series mostly up to 53.6 µM; activity, negative = inhibition: at the top concentration
Excerpt: NIH Molecular Libraries Probe Production Network [MLPCN]
NIH Chemical Genomics Center [NCGC]
Assay Provider: Dan Littman, New York University
The retinoic acid-related orphan receptor (ROR) gamma is a transcription factor that has a central role in the differentiation of Th17 cells, a subset of T helper cells that secrete the inflammatory cytokines IL-17, IL-17F, and IL-22. Th17 cells have been implicated in graft versus host disease, autoimmune disease and asthma. ROR gamma is induced in naive T helper cells in the presence of TGF-beta combined with IL-6, IL-21, or IL-23, and thereafter directs the expression of the Th17 lineage cytokines. To identify nonspecific inhibitors, a Drosophila Schneider cell line was stably transfected with two vectors: a gene expressing a fusion of the Gal4 DNA binding domain and VP16 transactivation domain under the control of the metallothionine promoter and a Photinus luciferase reporter regulated by the Gal4 binding site enhancer, UAS. […] Small molecule inhibitors that inhibit components common to the RORgt and VP16 assays, such as the Gal4 DNA binding domain or the UAS luciferase reporter, will be active in both assays and thus scored as nonspecific.
For screening, 600 cells in 4 uL/well were dispensed into white solid 1536-well plates (Grenier) using a solenoid-based dispenser. Following transfer of 23 nL compound or DMSO vehicle by a pin tool, the plates were incubated 1 hr at ambient temperature, and 1 uL/well copper sulfate (700 uM final concentration) was added. The plates were centrifuged 15 s at 1000 RPM and incubated 20 hr at ambient temperature. After addition of 1.5 uL Photinus luciferase detection reagent, the plates were incubated 10 min at ambient temperature and then read by a ViewLux (Perkin Elmer) to detect luminescence.
On the % scale 0 is the no-effect control and ±100 the full control effect; potency means the concentration at half of the fitted maximal effect.

Q: With `COc1cccc(-c2nc3ccc(N4CCN(C)CC4)cc3[nH]2)c1` as the compound, how does the Potency read?
A: 2 µM (active)

Q: With `CCCCC(=O)N/N=C/c1c(O)n(-c2ccccc2)c(=O)[nH]c1=O` as the compound, how does the “activity, negative = inhibition” value read?
A: 1.03%

Q: Which “activity, negative = inhibition” value does the source give for `N#Cc1cc(Br)c(O)c(Br)c1` here?
A: -13.2%

Q: Which “activity, negative = inhibition” value does the source give for `Clc1ccccc1` here?
A: -4.14%

Q: Which “activity, negative = inhibition” value does the source give for `CCCCC#N` here?
A: 10.3%

Q: With `CN1CCCC(=C(c2cccs2)c2cccs2)C1` as the compound, how does the “activity, negative = inhibition” value read?
A: -0.628%

Q: Which “activity, negative = inhibition” value does the source give for `COc1cccc(N2C(=O)NC(=O)/C(=C\c3ccc([N+](=O)[O-])s3)C2=O)c1` here?
A: -11.7%

Q: With `NC[C@H](O)c1ccc(O)cc1` as the compound, how does the “activity, negative = inhibition” value read?
A: 4.06% [at 17 µM]

Q: With `N#CC(C#N)=Cc1cc(O)c(O)c([N+](=O)[O-])c1` as the compound, how does the Potency read?
A: 22.4 µM (active)

Q: Which Potency does the source give for `CC(C)(Cc1c[nH]c2ccc(Cl)cc12)NCCOc1ccccc1OCC1CC1` here?
A: 15.8 µM (active)

Q: Which “activity, negative = inhibition” value does the source give for `CC(C)(C)C(O)(CCc1ccc(Cl)cc1)Cn1cncn1` (configuration not stated) here?
A: -6.68%

Q: Which “activity, negative = inhibition” value does the source give for `COc1cc2c(cc1OC)[C@@H]1C(=O)c3ccc(O)c(CC=C(C)C)c3OC1CO2` (some centres not stated) here?
A: -2.2%

Q: For `CCCCn1c(=O)c(C(=O)Nc2ccccc2Cl)c(O)c2ccccc21`, which “activity, negative = inhibition” value is on record?
A: 26.2%

Q: For `COc1ccc(C2Oc3c(I)c(OC)cc(OC)c3CC2O)cc1OC` (configuration not stated), which “activity, negative = inhibition” value is on record?
A: 7.75%

Q: For `CN(C)C[C@H]1CCCC[C@]1(O)c1cccc(O)c1`, which “activity, negative = inhibition” value is on record?
A: -7.52%

Q: For `COc1ccccc1-c1[se]c2ccccc2c1I`, which “activity, negative = inhibition” value is on record?
A: -3.29%

Q: For `C/C(=C\C=C/[C@@H](C)C(=O)O)[C@H]1CN[C@H](C(=O)O)[C@@H]1CC(=O)O`, which “activity, negative = inhibition” value is on record?
A: -2.02%

Q: For `CN1C2CC3CC1C(O3)C2O` (configuration not stated), which “activity, negative = inhibition” value is on record?
A: 7.32%

Q: Which “activity, negative = inhibition” value does the source give for `O=C1CCc2cccc3c2N1CC3` here?
A: -7.75%

Q: With `CC[C@H]1CN2CCc3cc(OC)c(OC)cc3[C@@H]2C[C@@H]1C[C@H]1NCCc2cc(OC)c(OC)cc21` as the compound, how does the Potency read?
A: 1.26 µM (active)

Q: Which Potency does the source give for `CCCCC(=O)N/N=C/c1c(O)n(CC)c(=S)n(CC)c1=O` here?
A: 3.16 µM (active)

Q: Which “activity, negative = inhibition” value does the source give for `C[C@@]12CC[C@H]3[C@@H](CC[C@]4(O)C[C@H](O)CC[C@@]34C=O)[C@]1(O)CC[C@@H]2C1=CC(=O)OC1` here?
A: 4.3% [at 17 µM]

Q: With `BrC1C(Br)C(Br)C(Br)C(Br)C1Br` (configuration not stated) as the compound, how does the Potency read?
A: 7.94 µM (active)

Q: For `Cc1cccc(N2C(=O)NC(=O)/C(=C\c3cnn(-c4ccccc4)c3)C2=O)c1`, which Potency is on record?
A: 12.6 µM (active)

Q: With `Cc1ccc(NC(=O)CN(C)CC(=O)Nc2cccc(F)c2)cc1[N+](=O)[O-]` as the compound, how does the Potency read?
A: 4.47 µM (active)

Q: Which Potency does the source give for `Fc1ccc(C(OCCN2CCN(C/C=C\c3ccccc3)CC2)c2ccc(F)cc2)cc1` here?
A: 15.8 µM (active)

Q: With `CCN1C[C@@]2(COC)CC[C@H](OC)[C@]34[C@@H]1[C@]1(OCO[C@@]15C[C@@H](OC)C1C[C@H]3[C@H]5[C@@H]1OC)[C@H](O)[C@@H]24` as the compound, how does the “activity, negative = inhibition” value read?
A: 2.2% [at 17 µM]

Q: For `CC(=O)c1c(O)c(C)c(O)c(Cc2c(O)c3c(c(C(=O)/C=C\c4ccccc4)c2O)OC(C)(C)C=C3)c1O`, which “activity, negative = inhibition” value is on record?
A: -0.988%

Q: With `O=c1oc2ccccc2c(O)c1C(c1ccccc1O)c1c(O)c2ccccc2oc1=O` as the compound, how does the “activity, negative = inhibition” value read?
A: -0.571%

Q: With `C[C@]12O[C@H](C[C@@]1(O)C(=O)O)n1c3ccccc3c3c4c(c5c6ccccc6n2c5c31)CNC4=O` as the compound, how does the “activity, negative = inhibition” value read?
A: -2.92%

Q: With `ClCCBr` as the compound, how does the “activity, negative = inhibition” value read?
A: -6.24%

Q: Which “activity, negative = inhibition” value does the source give for `c1ccc(CCCCN2CCC(c3ccccc3)CC2)cc1` here?
A: 16%

Q: Which “activity, negative = inhibition” value does the source give for `C=CC#N` here?
A: 10.3%

Q: With `CCCCC(=O)N/N=C/c1c(O)n(CCC2=CCCCC2)c(=O)[nH]c1=O` as the compound, how does the “activity, negative = inhibition” value read?
A: 1.97%

Q: Which “activity, negative = inhibition” value does the source give for `CC(C)(O)c1[se]c2ccccc2c1I` here?
A: -17.8%

Q: Which “activity, negative = inhibition” value does the source give for `CN1CCN(C(=O)O[C@@H]2c3nccnc3C(=O)N2c2ccc(Cl)cn2)CC1` here?
A: -7.9%

Q: Which “activity, negative = inhibition” value does the source give for `C1CC[C@H]([C@@]23C[C@H](C[C@H]4CCCN[C@H]42)[C@@H]2CCCCN2C3)NC1` here?
A: -7.87%

Q: For `Cc1cccc([C@H](C)c2cnc[nH]2)c1C`, which “activity, negative = inhibition” value is on record?
A: 3.21%

Q: Which “activity, negative = inhibition” value does the source give for `c1csc(CN2CCCC3(CCNCC3)C2)n1` here?
A: 5.75%

Q: For `C[C@H]1CC[C@@]2(NC1)O[C@@H]1C[C@H]3[C@@H]4CC=C5C[C@@H](O)CC[C@]5(C)[C@@H]4CC[C@]3(C)[C@@H]1[C@@H]2C`, which “activity, negative = inhibition” value is on record?
A: -5.63% [at 17 µM]

Q: With `c1ccc(CN2CC[C@@]3(CCCNC3)C2)cc1` as the compound, how does the “activity, negative = inhibition” value read?
A: -2.59%

Q: With `CCCCCn1c(=O)c(C(=O)NCc2ccccn2)c(O)c2ccccc21` as the compound, how does the Potency read?
A: 17.8 µM (active)
